Compound activity (PubChem)
Avidin bead fluor = green autofluorescence of compounds with avidin beads – biophysical, 488/530 nm, flow cytometry, artefact control, profiling panel | fluorescence (KMESF) at 10 µM | compound fluorescence 488/530 nm; hits give high values | AID 1775, 2009 | actives 0.38% (n = 220,000); in the data active = fluorescence above about 47
GSH bead fluor = compound fluorescence on glutathione beads, profiling panel, artefact control, biophysical, 488/530 nm, flow cytometry. GSH beads flow cytometry, compound fluorescence 488/530 nm; hits give high values. fluorescence (KMESF) at 10 µM. actives 0.25% (n = 190,000). AID 1776, 2009; in the data active = fluorescence above about 89;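 note: glutathione beads carrying GST-tagged Bcl family fusion proteins plus one bare bead set; values are compound well signal with DMSO vehicle wells as background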
RGS4-Gao reg = modulators of RGS4 binding to Galphao, primary screen, biochemical, multiplexed bead flow cytometry; actives lie on both sides; binding response (% of control), % at 10 µM; actives 0.33% (n = 220,000); AID 1415, 2008; in the data active = binding response below about 49% or above about 150%; inactive = in between;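 note: fluorescent Galphao activated with aluminum fluoride binding bead-coupled RGS4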
Target sequence (P09471 whole entry, looked up): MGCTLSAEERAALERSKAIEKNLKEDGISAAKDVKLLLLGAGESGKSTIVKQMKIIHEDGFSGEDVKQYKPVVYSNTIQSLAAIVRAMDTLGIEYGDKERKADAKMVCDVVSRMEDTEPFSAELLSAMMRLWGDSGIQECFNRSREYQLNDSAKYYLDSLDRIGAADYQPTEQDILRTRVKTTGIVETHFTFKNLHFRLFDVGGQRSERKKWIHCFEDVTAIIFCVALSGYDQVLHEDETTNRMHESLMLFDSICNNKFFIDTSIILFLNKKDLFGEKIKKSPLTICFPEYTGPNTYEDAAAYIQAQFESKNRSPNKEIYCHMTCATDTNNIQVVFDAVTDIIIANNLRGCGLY
RGS8-Gao = RGS8-Galphao binding modulators, primary screen, biochemical, multiplexed bead flow cytometry | response (percent of control binding), % at 10 µM | actives lie on both sides | actives 0.34% (n = 220,000); in the data active = response below about 60% or above about 140%; inactive = in between;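 note: Galphao activated as the GDP aluminium fluoride complex binding bead-coupled RGS8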
RGS7-Gao = RGS7-Galphao binding modulators, primary screen, biochemical, multiplexed bead flow cytometry; Guanine nucleotide-binding protein G(o) subunit alpha (Homo sapiens), P09471; actives lie on both sides; AID 1439, 2008; actives 0.35% (n = 220,000); binding response (% of control), % at 10 µM; in the data active = binding response below about 49% or above about 150%; inconclusive = no clear call, values can overlap the other calls; inactive = in between;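 note: fluorescent Galphao held in activated GDP-AlF4 state binding bead-coupled RGS7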
RGS16-Gao HTS = modulators of RGS16 binding to Galphao, primary screen, biochemical, human proteins, multiplexed bead flow cytometry; Regulator of G-protein signaling 16 (Homo sapiens) + Guanine nucleotide-binding protein …; bead-based flow cytometry RGS16-Galphao binding, fluorescence; actives lie on both sides; binding response (% of control), % at 10 µM; actives 0.38% (n = 220,000); AID 1441, 2008;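 note: Galphao activated by GDP with aluminum fluoride before binding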
RGS4-Gao HTS = modulators of RGS–Galpha-o binding, primary screen, biochemical, multiplexed beads, flow cytometry, RGS4/7/8/16/19; shares compounds with RGS16-Gao HTS; multiplexed bead flow cytometry; RGS4–Galpha-o binding response, % at 10 µM; actives 99% (n = 1,600); AID 1504, 2009;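 note: fluorescently labeled Galpha-o bound to GDP with aluminium fluoride binding biotinylated RGS beads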
Avidin counter = disruption of biotin probe capture by avidin, counter-screen for RGS protein interaction modulators, biochemical, flow cytometry, bead-based; 1,700 tested, under 10 active; inhibition, % at 10 µM; streptavidin beads, fluorescein-biotin binding; AID 1783, 2009; shares compounds with RGS16-Gao HTS;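 active = inhibition above 50%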;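 note: median green fluorescence of gated singlet beads compared with DMSO control wells; 0% = DMSO wells and 100% = complete loss of bead fluorescence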
RGS8-Gao single = RGS8-Galphao binding modulators, confirmation, biochemical, multiplexed bead flow cytometry, single concentration; shares compounds with RGS16-Gao HTS; bead-based flow cytometry RGS8-Galphao binding, fluorescence; actives lie on both sides; binding response (% of control), % at 10 µM; actives 3% (n = 1,700); AID 1836, 2009; in the data active = binding response below about 72% or above about 130%; inactive = in between;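 note: Galphao activated as GDP AlF4 complex before binding bead RGS8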
RGS7-Gao single = RGS7-Galphao binding modulators, confirmation, biochemical, multiplexed bead flow cytometry, single concentration; response (percent of control binding), % at 10 µM; shares compounds with RGS16-Gao HTS; actives 7.8% (n = 1,700); AID 1837, 2009; bead-based flow cytometry RGS7-Galphao binding; actives lie on both sides; in the data active = response below about 75% or above about 130%; inactive = in between;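 note: fluorescent Galphao activated with GDP and aluminum fluoride binding bead-coupled RGS7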
RGS16-Gao single = modulators of RGS16-Galphao protein binding, confirmation, biochemical, single concentration, multiplexed bead flow cytometry | shares compounds with RGS16-Gao HTS | bead-based flow cytometry; actives lie on both sides | response (% of control binding), % at 10 µM | actives 4% (n = 1,700) | AID 1838, 2009; in the data active = response below about 74% or above about 130%; inactive = in between;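 note: Galphao activated as the GDP aluminium fluoride complex binding bead-coupled RGS16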
RGS4-Gao confirm = modulators of RGS4-Galphao protein binding, confirmation, biochemical, single concentration, multiplexed bead flow cytometry; shares compounds with RGS16-Gao HTS; binding response (% of control), % at 10 µM; actives lie on both sides; actives 4% (n = 1,700); AID 1840, 2009; in the data active = binding response below about 74% or above about 130%; inactive = in between
RGS19-Gao conf = regulators of RGS19-Galphao binding, confirmation, biochemical, single point, multiplexed bead flow cytometry. actives 5% (n = 1,700). bead-based flow cytometry RGS19-Galphao binding; actives lie on both sides. shares compounds with RGS16-Gao HTS. response (percent of control binding), % at 10 µM; in the data active = response below about 50% or above about 160%; inactive = in between;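 note: 100% = no compound control and 0% = blank background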
Target sequence (P09471 whole entry, looked up): as above
Target sequence (P49795 whole entry, looked up): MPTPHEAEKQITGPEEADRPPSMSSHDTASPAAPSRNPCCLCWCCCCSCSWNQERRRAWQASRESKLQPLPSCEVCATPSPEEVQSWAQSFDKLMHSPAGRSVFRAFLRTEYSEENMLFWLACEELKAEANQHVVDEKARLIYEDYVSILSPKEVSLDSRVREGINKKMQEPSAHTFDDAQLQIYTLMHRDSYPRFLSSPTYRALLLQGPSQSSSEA
Numbers without * were called inactive; ? = inconclusive; nt = no result shown; + = active, no number; [ ] = another dose, or the depositor's remark. Compounds with a hit are over-represented: about 1.2% of the library has one in this group of screens. Unless noted, the rule behind the calls is not given here.

SMILES	Avidin bead fluor	GSH bead fluor	RGS4-Gao reg	RGS8-Gao	RGS7-Gao	RGS16-Gao HTS	RGS4-Gao HTS	Avidin counter	RGS8-Gao single	RGS7-Gao single	RGS16-Gao single	RGS4-Gao confirm	RGS19-Gao conf
O=C(CSc1ccccc1)Nc1cc(S(=O)(=O)N2CCOCC2)ccc1N1CCOCC1	1	14	22.3*	14.6*	?	12.5*	nt	-2.2	103.9	102.0	102.8	100.0	129.9
COc1ccc(/C(O)=C2\C(=O)C(=O)N(Cc3ccco3)C2c2cc(OC)ccc2OC)cc1 (stereo not drawn)	6	11	31.2*	23.7*	26.4*	21.3*	nt	-1.1	100.2	101.8	100.6	99.9	93.7
Cc1cccc(NC(=S)NCCc2ccc3c(c2)OCCO3)c1C	11	19	101.0	104.0	99.5	107.0	nt	nt	nt	nt	nt	nt	nt
CC(NC(=O)Cc1cccs1)C(c1cccs1)N1CCOCC1 (stereo not drawn)	2	37	39.3*	45.5*	44.9*	7.5*	nt	1.4	111.2	118.5	109.9	114.3	105.2
Cc1ccc2cc(C)c(Sc3nnnn3-c3ccccc3)nc2c1	17	4	112.1	119.4	105.5	190.8*[activator]	112.1*	-1.0	109.2	110.7	114.4	108.4	125.9
CCN(C(=O)CN1CC(C)OC(C)C1)c1c(N)n(Cc2ccccc2)c(=O)[nH]c1=O (stereo not drawn)	14	8	99.0	97.4	97.9	99.6	nt	nt	nt	nt	nt	nt	nt
COCCn1c(C)cc(/C=C2/SC(=O)N(C(C)C(=O)OC)C2=O)c1C (stereo not drawn)	129*	nt	221.6*[activator]	107.1	?	224.9*[activator]	nt	1.3	100.2	96.5	97.2	97.5	90.9
CCN(CC)c1ccc(/C=N/NC(=O)c2cccc(N3CCCC3=O)c2)cc1	11	16	102.8	105.0	95.4	106.5	nt	nt	nt	nt	nt	nt	nt
CC(=O)N=c1sc2ccccc2n1C	32	28	100.1	99.9	101.5	100.7	nt	nt	nt	nt	nt	nt	nt
Cc1ccc(Nc2nc(/N=C/NO)n[nH]2)cc1C	8	25	95.9	97.3	96.2	97.2	nt	nt	nt	nt	nt	nt	nt
COc1ccccc1NC(=O)Cn1c(=O)n(-c2ccccc2)c(=O)c2oc3ccccc3c21	3	19	94.8	88.6	99.5	59.2	nt	nt	nt	nt	nt	nt	nt
O=S(=O)(O)c1nc2ccccc2n1Cc1ccccc1	30	13	97.0	98.6	99.5	98.0	nt	nt	nt	nt	nt	nt	nt
O=C(Nc1cccnc1Oc1ccc(Cl)cc1)c1cccc2ccccc12	5	nt	111.3	105.7	?	104.5	nt	nt	nt	nt	nt	nt	nt
Nc1nc(-c2ccc(Cl)cc2)cc(C(F)(F)F)n1	7	8	126.2	142.1*[activator]	117.7	280.1	126.2*	-2.5	102.5	150.7*[activator]	111.5	126.3*[activator]	127.9
CCOC(=O)c1[nH]ncc1CN1CCN(Cc2ccccc2)C(CCO)C1 (stereo not drawn)	3	11	101.6	102.1	98.2	100.2	nt	nt	nt	nt	nt	nt	nt
CCNc1ccc(S(=O)(=O)N(C)C)cc1NCC(=O)Nc1ccc(F)c(Cl)c1	8	7	105.7	82.9	100.5	24.5*	105.7*	-0.2	107.0	105.3	112.0	104.7	112.3
Cc1ccc(NC(=O)NC(=O)N(C(C)C)S(C)(=O)=O)nc1	16	8	100.2	118.6	97.9	239.1*[activator]	100.2*	nt	nt	nt	nt	nt	nt
COc1ccc(Cn2nnnc2C(c2cc3cc(C)ccc3[nH]c2=O)N2CCOCC2)cc1 (stereo not drawn)	15	23	98.3	99.0	98.2	99.4	nt	nt	nt	nt	nt	nt	nt
O=C(CSc1nnc2n1CCCN2)c1ccc(Cl)cc1	-5	11	+[activator]	-19.4*	-277.9*	88.2	nt	1.8	100.2	103.7	101.8	104.8	99.7
COC(=O)c1ccccc1NS(=O)(=O)c1ccc(F)cc1	22	29	99.1	100.2	100.9	103.8	nt	nt	nt	nt	nt	nt	nt
CCOc1ccc(NC(=O)CSC(N)=O)cc1	5	43	99.5	162.6*[activator]	105.5	242.6	99.5*	1.1	102.6	89.8	99.9	95.3	90.6
O=C(N1CCN(Cc2ccccc2)CC1)C12CC3CC(CC(C3)C1)C2	nt	18	nt	nt	nt	nt	nt	1.7	100.2	101.3	102.9	104.2	100.6
CC(CCC(=O)O)C1CC[C@@]2(C)C3C(=O)CC4C(C)(C)C(O)CC[C@]4(C)C3C(=O)C[C@]12C (stereo partly drawn)	5	nt	88.8	56.8*	?	99.7	88.8*	-0.9	100.0	96.7	100.3	98.7	90.2
COc1cc2c(-c3ccc(O)cc3)nc3c(c(C)nn3-c3ccccc3)c2cc1OC	8	5	199.5*[activator]	100.3	89.3	468.3	nt	1.4	99.7	95.8	97.5	98.4	101.6
COCCCC1CCN(C(=O)CCc2nnc(CCCCc3ccccc3)o2)CC1	10	9	98.5	100.3	99.4	100.1	nt	nt	nt	nt	nt	nt	nt
Cc1nn(-c2ccccc2)c(N)c1C1(O)C(=O)Nc2ccccc21 (stereo not drawn)	5	nt	100.6	99.6	?	104.4	nt	nt	nt	nt	nt	nt	nt
